Records with an inconclusive call do not appear. Activity calls are given as the source filed them. Calls follow the shape of the dose curve; as a rule, active = well fitted curve in the direction sought with a large enough effect; inconclusive = small, poorly fitted or top-dose-only effect, or another doubt; inactive = no such curve, though single readings can be large; an effect the other way counts as inactive or inconclusive.
How the values were obtained:
[1] = target: ATP-dependent 6-phosphofructokinase (Trypanosoma brucei brucei) (UniProt O15648); assay: qHTS Assay to Find Inhibitors of T. brucei phosphofructokinase: hit validation (AID 492961);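 also: luminescence reports ADP formed as PFK phosphorylates fructose-6-phosphate with ATP; % is scaled to controls: 0 for no effect and ±100 for the full control effect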
How it was run: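 PFK 1.25 nM, F6P 0.5 mM, ATP 0.1 mM, MgCl2 5 mM, 0.1 M TEA pH 8.0, Tween20 0.01%, BSA 0.1%; 45 min RT. ADP-Glo two-step detection, luminescence. qHTS titration; curve fitting with curve-class categorization.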

[2] = qHTS profiling for inhibitors of Plasmodium falciparum proliferation (AID 504749); also: potency is read from the fitted curve at half-maximal effect;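 as to activity, negative = inhibition: 0% = DMSO vehicle and full inhibition = artemisinin control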; as to all read-outs here: nearly all actives have a fitted effect of over 60% in size; details: P. falciparum in erythrocytes, SYBR Green DNA, 72 h; for activity, negative = inhibition: at 28.7 µM (top of the series)
How it was run: (§1)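 Quantitative HTS: compounds pinned into medium, infected erythrocytes added (0.3% parasitemia, 2.5% hematocrit), 72 h culture at 37 C under 5% CO2. Saponin/Triton lysis with SYBR Green I, overnight RT, then fluorescence read.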

AA1029 = assay: as above; details: P. falciparum in erythrocytes, SYBR Green DNA, 72 h; series mostly up to 28.7 µM
How it was run: as §1

AS120 = assay: as above; details: P. falciparum in erythrocytes, SYBR Green DNA, 72 h; series mostly up to 28.7 µM
How it was run: as §1

ATS189 = assay: as above; details: P. falciparum in erythrocytes, SYBR Green DNA, 72 h; series mostly up to 28.7 µM
How it was run: as §1

CP185 = assay: as above; details: P. falciparum in erythrocytes, SYBR Green DNA, 72 h; series mostly up to 28.7 µM
How it was run: as §1

CP191 = assay: as above; details: P. falciparum in erythrocytes, SYBR Green DNA, 72 h; series mostly up to 28.7 µM
How it was run: as §1

CP192 = assay: as above; details: P. falciparum in erythrocytes, SYBR Green DNA, 72 h; series mostly up to 28.7 µM
How it was run: as §1

CP211 = assay: as above; details: P. falciparum in erythrocytes, SYBR Green DNA, 72 h; series mostly up to 28.7 µM
How it was run: as §1

CP217 = assay: as above; details: P. falciparum in erythrocytes, SYBR Green DNA, 72 h; series mostly up to 28.7 µM
How it was run: as §1

CP238 = assay: as above; details: P. falciparum in erythrocytes, SYBR Green DNA, 72 h; series mostly up to 28.7 µM
How it was run: as §1

CP252 = assay: as above; details: P. falciparum in erythrocytes, SYBR Green DNA, 72 h; series mostly up to 28.7 µM
How it was run: as §1

CP262 = assay: as above; details: P. falciparum in erythrocytes, SYBR Green DNA, 72 h; series mostly up to 28.7 µM
How it was run: as §1

CP265 = assay: as above; details: P. falciparum in erythrocytes, SYBR Green DNA, 72 h; series mostly up to 28.7 µM
How it was run: as §1

CP286 = assay: as above; details: P. falciparum in erythrocytes, SYBR Green DNA, 72 h; series mostly up to 28.7 µM
How it was run: as §1

Dd2 = assay: as above; details: P. falciparum in erythrocytes, SYBR Green DNA, 72 h; series mostly up to 28.7 µM
How it was run: as §1

ECU = assay: as above; details: P. falciparum in erythrocytes, SYBR Green DNA, 72 h; series mostly up to 28.7 µM
How it was run: as §1

FAB9 = assay: as above; details: P. falciparum in erythrocytes, SYBR Green DNA, 72 h; series mostly up to 28.7 µM
How it was run: as §1

HB3 = assay: as above; details: P. falciparum in erythrocytes, SYBR Green DNA, 72 h; series mostly up to 28.7 µM
How it was run: as §1

N140 = assay: as above; details: P. falciparum in erythrocytes, SYBR Green DNA, 72 h; series mostly up to 28.7 µM
How it was run: as §1

Chain of ATP-dependent 6-phosphofructokinase (Trypanosoma brucei brucei) (O15648 whole entry, looked up): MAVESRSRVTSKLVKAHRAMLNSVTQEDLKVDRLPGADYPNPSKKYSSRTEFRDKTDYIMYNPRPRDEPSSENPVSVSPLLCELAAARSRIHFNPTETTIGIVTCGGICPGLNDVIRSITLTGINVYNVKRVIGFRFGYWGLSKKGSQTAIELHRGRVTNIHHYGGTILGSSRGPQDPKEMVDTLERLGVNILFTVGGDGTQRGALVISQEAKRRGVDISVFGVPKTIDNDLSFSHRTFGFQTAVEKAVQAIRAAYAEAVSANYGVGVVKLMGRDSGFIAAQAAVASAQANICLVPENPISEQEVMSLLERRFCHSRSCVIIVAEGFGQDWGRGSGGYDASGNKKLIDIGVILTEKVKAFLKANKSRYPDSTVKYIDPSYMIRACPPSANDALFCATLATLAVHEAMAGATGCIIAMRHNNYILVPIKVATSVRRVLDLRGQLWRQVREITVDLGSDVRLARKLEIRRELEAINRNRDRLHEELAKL

CC(=O)O[C@]1(C(C)=O)CCC2C3CCC4=CC(=O)CCC4(C)C3(F)C(O)CC21C (stereo not given in full)
inactive: Potency [1] | activity, negative = inhibition ([2]; parasite line A) 7.47% | activity, negative = inhibition ([2]; parasite line B) -19% | Potency (AA1029) | Potency (AS120) | Potency (ATS189) | Potency (CP185) | Potency (CP191) | Potency (CP192) | Potency (CP211) | Potency (CP217) | Potency (CP238) | Potency (CP252) | Potency (CP262) | Potency (CP265) | Potency (CP286) | Potency (Dd2) | Potency (ECU) | Potency (FAB9) | Potency (HB3) | Potency (N140)

C#C[C@@]1(O)CC[C@@H]2[C@H]3CCC4=C/C(=N\O)CC[C@H]4[C@@H]3CC[C@]21CC
inactive: Potency [1] | activity, negative = inhibition ([2]; parasite line A) -13.3% | activity, negative = inhibition ([2]; parasite line B) -2.2% | Potency (AA1029) | Potency (AS120) | Potency (ATS189) | Potency (CP185) | Potency (CP191) | Potency (CP192) | Potency (CP211) | Potency (CP217) | Potency (CP238) | Potency (CP252) | Potency (CP262) | Potency (CP265) | Potency (CP286) | Potency (Dd2) | Potency (ECU) | Potency (FAB9) | Potency (HB3) | Potency (N140)

C=C(CC[C@@H](C)[C@H]1CCC2[C@]1(C)CC[C@]13C[C@@]14CCC(OC(=O)/C=C/c1ccc(O)c(OC)c1)C(C)(C)[C@@H]4CC[C@@]23C)C(C)C (stereo not given in full)
inactive: Potency [1] | activity, negative = inhibition ([2]; parasite line A) 3.06% | activity, negative = inhibition ([2]; parasite line B) 1.72% | Potency (AA1029) | Potency (AS120) | Potency (ATS189) | Potency (CP185) | Potency (CP191) | Potency (CP192) | Potency (CP211) | Potency (CP217) | Potency (CP238) | Potency (CP252) | Potency (CP262) | Potency (CP265) | Potency (CP286) | Potency (Dd2) | Potency (ECU) | Potency (FAB9) | Potency (HB3) | Potency (N140)

C[C@]12CC[C@@H]3c4ccc(O)cc4CC[C@H]3[C@@H]1CCC2OC(=O)CCC1CCCC1 (stereo not given in full)
inactive: Potency [1] | activity, negative = inhibition ([2]; parasite line A) -2.55% | activity, negative = inhibition ([2]; parasite line B) -17% | Potency (AA1029) | Potency (AS120) | Potency (ATS189) | Potency (CP185) | Potency (CP191) | Potency (CP192) | Potency (CP211) | Potency (CP217) | Potency (CP238) | Potency (CP252) | Potency (CP262) | Potency (CP265) | Potency (ECU) | Potency (FAB9) | Potency (HB3) | Potency (N140)

OC[C@@H](O)C(O[C@@H]1O[C@@H](CO)[C@H](O)[C@H](O)[C@H]1O)[C@H](O)[C@@H](O)CO (stereo not given in full)
inactive: Potency [1] | activity, negative = inhibition ([2]; parasite line A) 12% | activity, negative = inhibition ([2]; parasite line B) 4.36% | Potency (AA1029) | Potency (AS120) | Potency (ATS189) | Potency (CP185) | Potency (CP191) | Potency (CP192) | Potency (CP211) | Potency (CP217) | Potency (CP238) | Potency (CP252) | Potency (CP262) | Potency (CP265) | Potency (CP286) | Potency (Dd2) | Potency (ECU) | Potency (FAB9) | Potency (HB3) | Potency (N140)

COC(=O)C1C2CC3c4[nH]c5cc(OC)ccc5c4CCN3CC2CC(OC)C1OC (stereo not given)
inactive: Potency [1] | activity, negative = inhibition ([2]; parasite line A) 2.01% | activity, negative = inhibition ([2]; parasite line B) -6.18% | Potency (AA1029) | Potency (AS120) | Potency (ATS189) | Potency (CP185) | Potency (CP191) | Potency (CP192) | Potency (CP211) | Potency (CP217) | Potency (CP238) | Potency (CP252) | Potency (CP262) | Potency (CP265) | Potency (CP286) | Potency (Dd2) | Potency (ECU) | Potency (FAB9) | Potency (HB3) | Potency (N140)

Clc1ccc(CS[C@@H](Cn2ccnc2)c2ccc(Cl)cc2Cl)cc1
active: Potency ([2]; parasite line A) 3.16 µM | Potency ([2]; parasite line B) 2.24 µM | Potency (AA1029) 3.55 µM | Potency (AS120) 1.26 µM | Potency (ATS189) 3.16 µM | Potency (CP185) 3.98 µM | Potency (CP191) 3.55 µM | Potency (CP217) 3.16 µM | Potency (CP252) 3.98 µM | Potency (CP265) 3.16 µM | Potency (CP286) 3.55 µM | Potency (Dd2) 4.47 µM | Potency (ECU) 1.78 µM | Potency (HB3) 3.98 µM | Potency (N140) 1.41 µM
inactive: Potency [1]

N#C/C(=C1/SCC(c2ccccc2Cl)S1)n1ccnc1 (stereo not given)
inactive: Potency [1] | activity, negative = inhibition ([2]; parasite line A) -5.78% | activity, negative = inhibition ([2]; parasite line B) -14.7% | Potency (AA1029) | Potency (ATS189) | Potency (CP185) | Potency (CP191) | Potency (CP192) | Potency (CP211) | Potency (CP217) | Potency (CP238) | Potency (CP252) | Potency (CP262) | Potency (CP265) | Potency (CP286) | Potency (Dd2) | Potency (FAB9) | Potency (HB3)

CC(=O)CC(c1ccccc1)C1C(=O)Oc2ccccc2C1=O (stereo not given)
inactive: Potency [1] | activity, negative = inhibition ([2]; parasite line A) 13.7% | activity, negative = inhibition ([2]; parasite line B) 9.27% | Potency (AA1029) | Potency (AS120) | Potency (ATS189) | Potency (CP185) | Potency (CP191) | Potency (CP192) | Potency (CP211) | Potency (CP217) | Potency (CP238) | Potency (CP252) | Potency (CP262) | Potency (CP265) | Potency (CP286) | Potency (Dd2) | Potency (ECU) | Potency (FAB9) | Potency (HB3) | Potency (N140)

CC(CN1CC(=O)NC(=O)C1)N1CC(=O)NC(=O)C1 (stereo not given)
inactive: Potency [1] | activity, negative = inhibition ([2]; parasite line A) 1.79% | activity, negative = inhibition ([2]; parasite line B) 0.945% | Potency (AA1029) | Potency (AS120) | Potency (ATS189) | Potency (CP185) | Potency (CP191) | Potency (CP211) | Potency (CP217) | Potency (CP238) | Potency (CP252) | Potency (CP262) | Potency (CP265) | Potency (CP286) | Potency (Dd2) | Potency (ECU) | Potency (FAB9) | Potency (HB3) | Potency (N140)

C[C@@H]1CC2C3CCC4=CC(=O)C=C[C@]4(C)[C@@]3(F)[C@@H](O)C[C@]2(C)[C@@]1(O)C(=O)COC(=O)c1cccc(S(=O)(=O)O)c1 (stereo not given in full)
inactive: Potency [1] | activity, negative = inhibition ([2]; parasite line A) 4.33% | activity, negative = inhibition ([2]; parasite line B) -2.2% | Potency (AA1029) | Potency (AS120) | Potency (ATS189) | Potency (CP185) | Potency (CP191) | Potency (CP192) | Potency (CP211) | Potency (CP217) | Potency (CP238) | Potency (CP252) | Potency (CP262) | Potency (CP265) | Potency (CP286) | Potency (Dd2) | Potency (ECU) | Potency (FAB9) | Potency (HB3) | Potency (N140)
